# USP10 block: human USP10 deubiquitinase inhibition | Q14694 | purified USP10, Ub-rhodamine fluorescence, 60 min | inhibition, % at 20 µM | hit rate 1.1% among 47,000
# USP7 inh: human USP7 deubiquitinase inhibition; Q93009; purified USP7, Ub-rhodamine cleavage fluorescence; inhibition, % at 20 µM; hit rate 0.3% among 47,000; AID 1645854
# USP17 block: human USP17-like deubiquitinase inhibition | hit rate 6.5% among 47,000 | inhibition, % at 50 µM | AID 1645855 | purified USP17, Ub-rhodamine cleavage fluorescence, 3 h | A8MUK1
# UCHL1 block: blocks human UCHL1 ubiquitin-rhodamine cleavage; hit rate 0.2% among 47,000; purified UCHL1, Ub-rhodamine cleavage fluorescence; inhibition, % at 20 µM; P09936
# OTUD3 inh: inhibitors of human OTUD3 deubiquitinase; Q5T2D3; purified OTUD3, Ub-rhodamine fluorescence, 2 h; inhibition, % at 25 µM; hit rate 0.7% among 47,000; AID 1645858
# USP8 block: inhibitors of human USP8 deubiquitinase | inhibition, % at 20 µM | P40818 | hit rate 4.2% among 47,000 | purified USP8, Ub-rhodamine cleavage fluorescence, 30 min | AID 1645853
# Numbers without * were called inactive; . = no result shown. Only some compounds are listed: those with a hit (about 9.2% of all), similar ones and a draw of the others. Cut-off read from the data, not from the text of the source: active = inhibition above about 30%; inactive = the rest.
SMILES,USP10 block,USP7 inh,USP17 block,UCHL1 block,OTUD3 inh,USP8 block
COc1ccc(/C=C/C(=O)Nc2ccc(C)cn2)cc1,14.5,7.7,69.8*,4.8,0.9,9.5
COc1cccc(C(=O)NCC(c2cccnc2)S(=O)(=O)c2ccc(Cl)cc2)c1 (configuration not stated),-1.4,-0.5,-13.6,-0.6,-6.3,-20.6
COc1ccc(NS(=O)(=O)c2ccc(C)c(NC(=O)COc3ccccc3F)c2)cc1,5.1,0.6,-0.4,1.0,-1.1,0.3
Cc1ccn2cc(-c3ccc(NC(=O)Cc4ccccc4)cc3)nc2n1,4.9,3.6,29.6,0.2,11.3,-3.0
Cc1cn2ncn(CC(=O)N3CCCC3)c(=O)c2c1C,1.7,-0.5,1.8,-1.0,-3.7,6.2
Cc1cccc(Cn2nc(C(C)(C)C)cc2C(=O)NCc2cccs2)c1,9.1,-4.9,-1.4,1.8,15.2,1.4
CCc1ccc(-c2nc(SCC(=O)Nc3ccc4[nH]c(=O)[nH]c4c3)n[nH]2)cc1,7.9,1.6,36.7*,-1.5,22.3,3.7
CC(=O)Nc1cccc(N2CC(C(=O)NCCc3ccc(Cl)cc3)CC2=O)c1 (configuration not stated),-2.1,-1.1,-2.7,-0.7,-2.7,-1.4
O=c1[nH]c(=O)n(Cc2ccco2)c2c1CN(Cc1ccccc1)CN2,-2.3,0.0,-7.1,-1.0,1.9,0.7
COc1ncccc1NC(=O)c1cc(Cl)ccn1,-4.5,-61.5,-149.3,-61.2,-183.8,-217.9
COc1cn(CC(=O)Nc2ccc(Cl)cc2)c(CSc2ccccc2)cc1=O,0.4,-168.0,.,1.3,2.7,4.9
O=C(CCc1c[nH]c2ccccc12)Nc1ccc(N2CCOCC2)cc1,21.8,7.8,60.2*,0.9,4.2,8.3
CSc1ncc2c(=O)n(CC(=O)Nc3cc(Cl)ccc3C)cnc2n1,-4.9,.,-145.2,-19.6,-0.8,-21.9
CCOC(=O)c1ccc(NC(=O)c2cnc(N3CCOCC3)nc2)cc1,-10.4,-1.8,-97.0,-6.1,30.2*,-47.6
COc1ccc(-c2cc(-c3nnc(COC(=O)CNS(=O)(=O)c4ccccc4)o3)c3ccccc3n2)cc1OC,-9.9,-11.4,-31.9,-16.5,-11.9,-7.9
CC(C)n1nccc1C(=O)N1CCC(c2cc(=O)n3[nH]ccc3n2)CC1,3.6,5.0,-0.4,1.0,11.3,-8.2
Cc1ccc(NC(=O)COC(=O)C2(c3ccccc3)CCN(S(=O)(=O)c3ccc(F)c(F)c3)CC2)cc1,4.1,12.4,7.8,2.8,6.3,2.5
Cc1ccc(NC(=O)c2cnc(N3CCOCC3)nc2)cc1F,1.2,-43.3,88.9*,-0.1,-0.9,13.4
COc1ccc(-c2cc(-c3nnc(COC(=O)CC4CCCC4)o3)c3ccccc3n2)cc1OC,-3.4,8.5,2.7,3.7,-3.9,64.2*
COc1noc(C2CCN(C(=O)c3cnc4ccccc4n3)CC2)c1C,-1.0,0.9,0.8,2.4,11.9,-1.1
CCNC(=O)N1CCc2c(cccc2-n2nnc(C(=O)N(C)Cc3ccco3)c2C)C1,-7.6,-6.9,-5.4,-2.5,-8.5,36.7*
Cc1ccc(C(=O)NC2COC3(CCNCC3)C2)cc1 (configuration not stated),-0.7,2.7,5.2,-1.5,9.4,-12.4
O=C(Cn1c(=O)n(Cc2ccc(F)cc2)c(=O)c2sccc21)Nc1cccc(Cl)c1,18.8,-1.2,65.0*,4.2,-7.8,-0.8
COc1ccc(C(=O)C(C)OC(=O)c2cccc(S(=O)(=O)Nc3cc([N+](=O)[O-])ccc3OC)c2)c(OC)c1 (configuration not stated),37.1*,16.9,7.2,6.3,-0.1,19.7
CCc1cc(=O)n(CC(=O)Nc2ccc3c(c2)OCCO3)c2c1c(C)nn2-c1ccc(C)cc1,6.5,6.1,31.2*,3.7,14.5,43.6*
SMILES,USP10 block,USP7 inh,USP17 block,UCHL1 block,OTUD3 inh,USP8 block
COc1ccc(C(CC(=O)N(C)Cc2ccccc2)N2Cc3ccccc3C2=O)cc1OC (configuration not stated),-2.4,-0.6,.,-1.7,7.8,13.1
Cc1sc2ncn(CC(=O)Nc3ccccc3)c(=O)c2c1C,-4.9,-0.2,39.4*,-3.4,6.8,-11.4
O=C(CCCn1c(=O)c2ccccc2n(CC(=O)NCc2ccccc2Cl)c1=O)NCc1ccc2c(c1)OCO2,56.7*,27.4,27.1,6.1,26.2,72.5*
O=C(COc1ccc(N2CC(C(=O)NCc3ccccc3)CC2=O)cc1)Nc1ccc(F)cc1 (configuration not stated),22.5,25.6,60.3*,8.3,12.1,64.0*
Cc1onc(C(C)C)c1C(=O)N1CCOC(c2cccc(N(C)C)n2)C1 (configuration not stated),-1.4,-1.0,-4.4,-4.7,0.2,-1.6
CC(=O)Nc1ccc(-n2cnc(C(=O)NC(C)c3ccccc3)c2)nc1 (configuration not stated),2.9,6.7,64.4*,3.9,7.2,0.0
CC1CCCCN1c1nc(F)c2c(c1F)S(=O)(=O)CCN2Cc1ccccc1 (configuration not stated),-3.6,-2.5,56.8*,5.2,7.3,88.8*
CCC1(CC)Oc2ccc(C(=O)CCN(C)C)cc2O1,5.9,6.8,7.1,2.4,27.3,31.8*
Cc1cc(C)cc(NC(=O)N2CC(C(=O)NC3CCCC3)C3(CCOCC3)C2)c1 (configuration not stated),4.2,5.2,8.2,0.7,0.7,22.3
Cc1cc(NC(=O)c2cccc(N3CCOCC3)n2)n(-c2ccc(Cl)cc2)n1,8.0,8.0,21.6,0.6,7.8,52.0*
C/C1=C/C=C/[C@H](C)[C@H](O)[C@@H](C)[C@@H](O)[C@@H](C)[C@H](O)[C@H](C)[C@@H](O)[C@@H](C)/C=C(/C)C(=O)c2c(O)c(C)cc3c2C(=O)C=C(NC1=O)C3=O,-4.6,-13.9,50.5*,-4.3,-9.5,-46.0
COc1ccc(CCNC(=O)Cn2c(=O)c3sccc3n(Cc3cccc([N+](=O)[O-])c3)c2=O)cc1OC,32.0*,1.9,16.2,3.1,29.8,27.3
O=C(OCc1c(F)cccc1Cl)c1c2c(nc3ccccc13)CCC2,15.9,11.1,43.7*,12.7,25.0,27.8
COc1ccccc1NS(=O)(=O)c1ccc(NC(=O)c2cc3c(C)nn(-c4ccccc4)c3s2)cc1,0.1,3.3,27.3,-0.5,20.4,-3.2
O=C(Nc1ccc2c(c1)OCCO2)c1cccc2nc3ccccc3nc12,0.6,8.7,40.6*,7.6,31.1*,37.0*
CCC(C)N1CNc2c(c(=O)[nH]c(=O)n2Cc2ccco2)C1 (configuration not stated),30.5*,11.9,.,29.3,13.3,7.8
Cc1ccc2[nH]c(=O)c(CN(CC3CCCO3)S(=O)(=O)c3ccccc3Cl)cc2c1 (configuration not stated),-6.1,-2.3,-4.9,0.3,-15.7,-5.2
O=C(NCc1ccccc1Cl)C1CCN(c2ccc(-c3ccccc3)nn2)CC1,30.5*,9.2,0.6,-1.1,10.3,46.6*

# Bioassay records as filed in PubChem.
